# PubChem BioAssay (NCATS)
# Several values for one entry are separate records, joined by “and”; a condition that tells them apart may be missing. Identical values can stand only once. Values without a mark were called inactive. Inconclusive results are not listed. Activity calls are given as the source filed them. Unless noted, calls come from the whole dose curve.
# Experiments:
# [1] = Cell Viability - BJ (AID 421); conditions: BJ fibroblast viability, qHTS;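 note: potency is the fitted concentration of half-maximal effect; cells exposed to compound for 40 hours at 37 °C before readout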
# How it was run: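 Cytotoxicity in human BJ foreskin fibroblasts is scored as loss of cellular ATP after a 40-hour exposure, measured by luciferase luminescence. Controls are DMSO and 100 uM tamoxifen.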
# [2] = Cell Viability - Jurkat (AID 426;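 active = dose-dependent loss of cell ATP signal giving a full or clear fitted curve, ranked by lower potency value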;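 note: potency is the fitted concentration of half-maximal effect; cells exposed to compound for 40 hours at 37 °C before ATP read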); conditions: qHTS
# How it was run: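 Cytotoxicity was scored as loss of cellular ATP, measured by luciferase-based luminescence, in Jurkat clone E6-1 cells after 40 h compound treatment; tamoxifen and doxorubicin served as positive controls.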
# [3] = Cell Viability - Hek293 (AID 427;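 active = compounds whose dose-response curve shows a full or clear partial loss of cell viability, called from curve shape rather than a numeric limit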;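 note: potency is the fitted concentration of half-maximal effect; cells exposed to compound for 40 hours at 37 °C before reading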); conditions: qHTS
# How it was run: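 qHTS, human embryonic kidney (adenovirus-transformed) cells; 40 hr cpd, 37 °C; CellTiter-Glo ATP luminescence. Norm: DMSO = 0, 100 uM tamoxifen = 100% inhibition. Hill-fit AC50.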
# [4] = Cell Viability - HepG2 (AID 433); conditions: qHTS;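 note: potency is the fitted concentration of half-maximal effect; potency for ATP loss meaning cytotoxicity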
# How it was run: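 HepG2 hepatocellular carcinoma cells (1500/well) were treated with compounds for 40 h at 37 °C in complete medium; intracellular ATP was read by CellTiter-Glo luminescence. Data were normalized to DMSO and 100 uM tamoxifen, and AC50 came from Hill fits.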
# [5] = Cell Viability - MRC5 (AID 434); conditions: MRC5 lung fibroblast viability, qHTS;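 note: potency is the fitted concentration of half-maximal effect; potency reflects cytotoxicity seen as loss of intracellular ATP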
# How it was run: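 Decrease in intracellular ATP, quantified by luciferase light output, reflects compound toxicity toward MRC5 cells exposed for 40 hr in complete culture medium. Concentration-response curves, scaled between DMSO and 100 uM tamoxifen, gave AC50 values.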
# [6] = Cell Viability - SK-N-SH (AID 435); conditions: SK-N-SH neuroblastoma cell viability qHTS;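 note: potency is the fitted concentration of half-maximal effect; compound exposure lasted 40 h at 37 °C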
# How it was run: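 SK-N-SH human neuroblastoma cells (1500/well) were exposed to compounds in complete medium for 40 h at 37 °C, and intracellular ATP was then measured by CellTiter-Glo luminescence. AC50 was taken from Hill fits, normalized to DMSO and 100 uM tamoxifen.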
# [7] = Cell Viability - N2a (AID 540; active = well fitted curve in the direction sought with a large enough effect; an effect the other way counts as inactive or inconclusive; note: nearly all actives have a fitted effect of over 45% in size; note: potency is the fitted concentration of half-maximal effect;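 for activity change, negative = cytotoxicity: plate controls were DMSO alone for no effect and tamoxifen control for full effect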); conditions: N2a mouse neuroblastoma cell viability; activity change, negative = cytotoxicity: at 92.2 µM (top of the series)
# How it was run: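 In this qHTS cytotoxicity screen, ATP-dependent luciferase luminescence reports viable N2a cells after a 40 hr compound exposure in complete culture medium. Potencies are AC50 values from standard Hill equation fits.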
# [8] = Cell Viability - HUV-EC-C (AID 542; active = well fitted curve in the direction sought with a large enough effect; an effect the other way counts as inactive or inconclusive; note: nearly all actives have a fitted effect of over 35% in size; note: potency is the fitted concentration of half-maximal effect)
# How it was run: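 Concentration-dependent ATP loss in HUV-EC-C cells is the measure. Exposure lasts 40 hr at 37 °C; luminescence follows CellTiter-Glo addition, and Hill fits give AC50.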
# [9] = Cell Viability - H-4-II-E (AID 543; active = well fitted curve in the direction sought with a large enough effect; an effect the other way counts as inactive or inconclusive; note: nearly all actives have a fitted effect of over 35% in size; note: potency is the fitted concentration of half-maximal effect)
# How it was run: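 AC50 from Hill-modelled qHTS concentration-response curves. H-4-II-E rat hepatoma cells in complete medium, 40 hr exposure at 37 °C, viability by CellTiter-Glo ATP luminescence.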
# [10] = Cell Viability - SH-SY5Y (AID 544; active = well fitted curve in the direction sought with a large enough effect; an effect the other way counts as inactive or inconclusive; note: nearly all actives have a fitted effect of over 55% in size; note: potency is the fitted concentration of half-maximal effect;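 for viability change, negative = cytotoxic: 0% = DMSO alone and -100% = 100 µM tamoxifen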); conditions: SH-SY5Y neuroblastoma cell viability; viability change, negative = cytotoxic: at 92.2 µM (top of the series)
# How it was run: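 Quantitative HTS in SH-SY5Y neuroblastoma cells, 40 hr treatment at 37 °C, ATP content by luciferase luminescence; AC50 from Hill fits.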
# [11] = Cell Viability - Renal Proximal Tubule (AID 545; active = well fitted curve in the direction sought with a large enough effect; an effect the other way counts as inactive or inconclusive; note: nearly all actives have a fitted effect of over 40% in size; note: potency is the fitted concentration of half-maximal effect;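 for activity change, negative = cytotoxicity: 0% = DMSO only and -100% = 100 µM tamoxifen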); conditions: renal proximal tubule cells viability, primary cells of rat origin; activity change, negative = cytotoxicity: at 91.7 µM (top of the series)
# How it was run: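 Primary rat renal proximal tubule cells (1000/well) were treated with compounds for 40 hr at 37 °C in complete medium. Intracellular ATP was measured by CellTiter-Glo luminescence, and AC50 values came from Hill-equation fits of concentration-response data.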
# [12] = Cell Viability - Mesenchymal (AID 546; active = well fitted curve in the direction sought with a large enough effect; an effect the other way counts as inactive or inconclusive;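 note: cells exposed to compound for 40 hours before reading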; note: potency is the fitted concentration of half-maximal effect;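 for activity change, negative = cytotoxicity: 0% = DMSO only and -100% = 100 µM tamoxifen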); conditions: mesenchymal cells viability, qHTS; activity change, negative = cytotoxicity: at 91.7 µM (top of the series)
# How it was run: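 In this qHTS cytotoxicity format, glomerulus-derived human mesenchymal kidney cells received compound for 40 hr, then luciferase-based ATP quantitation. Concentration-response data were fitted with the Hill equation.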
# [13] = target: Cytochrome P450 1A2 (Homo sapiens) (UniProt P05177); assay: p450-cyp1a2 (AID 410); note: potency is the fitted concentration of half-maximal effect
# Cytochrome P450 1A2 (Homo sapiens), sequence (P05177 whole entry, looked up): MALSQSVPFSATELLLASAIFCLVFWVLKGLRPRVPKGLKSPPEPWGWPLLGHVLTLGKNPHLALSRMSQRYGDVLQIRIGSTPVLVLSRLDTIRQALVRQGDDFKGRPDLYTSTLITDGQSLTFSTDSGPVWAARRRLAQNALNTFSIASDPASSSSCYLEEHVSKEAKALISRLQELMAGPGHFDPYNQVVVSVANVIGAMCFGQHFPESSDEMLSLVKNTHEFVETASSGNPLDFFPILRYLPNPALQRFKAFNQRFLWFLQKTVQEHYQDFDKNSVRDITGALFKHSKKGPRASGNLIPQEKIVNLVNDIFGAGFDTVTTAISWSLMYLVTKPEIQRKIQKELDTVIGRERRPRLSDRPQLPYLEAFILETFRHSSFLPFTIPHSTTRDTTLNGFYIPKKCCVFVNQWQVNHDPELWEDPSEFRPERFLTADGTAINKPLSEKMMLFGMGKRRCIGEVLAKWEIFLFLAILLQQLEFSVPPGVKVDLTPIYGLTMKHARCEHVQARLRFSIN
# How it was run: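 Read-out is luminescence from luciferin produced by CYP1A2 demethylation of Luciferin-ME (100uM, at Km). Detection reagent stopped the 60 min NADPH-dependent reaction; signals were normalized to 57 uM furafylline.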
# [14] = target: Glucocorticoid receptor (Homo sapiens) (UniProt P04150); assay: GR-GFP Redistribution (AID 450;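 active = compounds whose dose series gives a full or clear partial fitted curve of increased nuclear translocation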; note: potency is the fitted concentration of half-maximal effect); conditions: U2OS GR-GFP nuclear translocation, laser cytometry, 2 h
# Glucocorticoid receptor (Homo sapiens), sequence (P04150 whole entry, looked up, the tested form may be a part): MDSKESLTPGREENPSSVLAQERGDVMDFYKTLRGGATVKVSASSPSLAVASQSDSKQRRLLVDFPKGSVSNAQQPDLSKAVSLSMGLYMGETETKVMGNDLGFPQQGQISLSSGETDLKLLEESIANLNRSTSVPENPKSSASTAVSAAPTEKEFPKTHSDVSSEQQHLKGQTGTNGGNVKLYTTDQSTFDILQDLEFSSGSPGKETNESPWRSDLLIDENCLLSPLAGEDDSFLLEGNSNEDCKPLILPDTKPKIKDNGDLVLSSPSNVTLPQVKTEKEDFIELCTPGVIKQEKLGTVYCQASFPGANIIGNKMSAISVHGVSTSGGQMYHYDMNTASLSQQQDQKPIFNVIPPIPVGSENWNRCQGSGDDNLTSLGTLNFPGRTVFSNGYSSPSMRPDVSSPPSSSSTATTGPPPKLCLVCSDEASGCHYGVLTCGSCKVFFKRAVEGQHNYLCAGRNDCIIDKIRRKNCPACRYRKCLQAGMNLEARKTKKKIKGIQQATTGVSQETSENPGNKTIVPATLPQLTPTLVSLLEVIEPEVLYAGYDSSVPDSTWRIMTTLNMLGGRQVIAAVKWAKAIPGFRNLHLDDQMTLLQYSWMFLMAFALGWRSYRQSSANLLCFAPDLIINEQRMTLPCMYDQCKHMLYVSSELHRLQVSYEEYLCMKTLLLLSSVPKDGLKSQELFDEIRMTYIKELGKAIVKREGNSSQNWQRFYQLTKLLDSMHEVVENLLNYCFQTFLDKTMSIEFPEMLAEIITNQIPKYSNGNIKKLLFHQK
# [15] = target: Glucocorticoid receptor (Homo sapiens) (UniProt P04150); assay: GR-EFC Redistribution (AID 451); conditions: CHO-K1 GR-EFC translocation, beta-gal luminescence, 2 h; note: potency is the fitted concentration of half-maximal effect
# How it was run: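 CHO-K1 cells stably expressing nuclear-localized β-gal enzyme acceptor and GR fused C-terminally to the enzyme donor fragment; ligand-driven nuclear translocation restores β-gal by complementation. Compounds titrated up to 46 uM final, 2 h at 37 °C; luminescence read.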
# [16] = target: Mitogen-activated protein kinase 10 (Mus musculus) (UniProt Q61831); assay: JNK3 AlphaScreen Assay (AID 530; active = well fitted curve in either direction with a large enough effect, not every such curve was filed as active;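 note: kinase came from lysate of stimulated human HepG2 cells; signal reports phosphorylation of biotinylated GST-cJun 1-79 at Ser73 with 10 µM ATP; % is set by controls: 0 for no effect and ±100 for the full control effect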)
# How it was run: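 Biotinylated GST-cJun(1-79) served as substrate for JNK3 in HepG2 lysates stimulated with IL-1beta and TNF-alpha. ATP was 10 uM final, pH 7.6. Ser73 phosphorylation was quantified by AlphaScreen (680 nm excitation).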
# [17] = AP1 Signaling Pathway (AID 357; active = well fitted curve in either direction with a large enough effect, not every such curve was filed as active; note: % is set by controls: 0 for no effect and ±100 for the full control effect)
# How it was run: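 ME-180 cells with beta-lactamase reporter under AP-1 response element, stimulated with EC50 EGF; compounds tested in titration series, 5 h at 37 °C. CCF4 substrate added 2.5 h at room temperature; 460/530 nm emission ratio gave %activity and AC50.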
# [18] = NFAT Signaling Pathway (AID 444; active = well fitted curve in either direction with a large enough effect, not every such curve was filed as active;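 note: carbachol stimulus at about its EC50 of 1 µM final; % is set by controls: 0 for no effect and ±100 for the full control effect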)
# How it was run: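 Jurkat cells carrying an NFAT-driven β-lactamase reporter and co-transfected muscarinic M1 receptor were treated with compound plus carbachol (1 uM final, an EC50 level) for 5 h at 37 °C. CCF4 loading followed for 1 h at RT; 460/530 nm ratio gave %activity.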
# [19] = Stat Signaling Pathway (AID 446; active = well fitted curve in either direction with a large enough effect, not every such curve was filed as active;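 note: ME-180 cervical cancer cells given 40 pM IL-6 alongside compound; SIE-controlled beta-lactamase reporter measured as 460/530 nm FRET emission ratio; % is set by controls: 0 for no effect and ±100 for the full control effect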); conditions: ME-180 (cervical carcinoma) SIE beta-lactamase reporter, IL-6 stimulated, 5 h; at 17.2 µM (top of the series)
# How it was run: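 Emission at 460 and 530 nm (excitation 405 nm) reports SIE-controlled beta-lactamase in ME-180 cells. Cells received compound with 40 pM IL-6 for 5 hrs at 37 C; data scaled between 300 pM IL-6 and 125 nM JAK-inhibitor controls.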
structure (smiles),measurement,setting,value
CCn1cc(C(=O)O)c(=O)c2ccc(C)nc21,Potency,[1],> 92 µM
same,Potency,[2],> 92 µM
same,Potency,[3],> 92 µM
same,Potency,[4],> 92 µM
same,Potency,[5],> 92 µM
same,Potency,[6],> 92 µM
same,Potency,[7],inactive
same,Potency,[8],inactive
same,Potency,[9],inactive
same,Potency,[10],inactive
same,Potency,[11],inactive
same,Potency,[12],inactive
CC1(C)CCC2=C(O1)c1ccccc1C(=O)C2=O,Potency,[13],3.98 µM (active)
same,Potency,[14],> 46 µM
same,Potency,[15],> 46 µM
same,outcome,[16],inactive
O=c1[nH]cnc2c1ncn2[C@H]1CC[C@@H](CO)O1,Potency,[1],> 92 µM
same,Potency,[2],> 92 µM
same,Potency,[3],> 92 µM
same,Potency,[4],> 92 µM
same,Potency,[5],> 92 µM
same,Potency,[6],> 92 µM
same,Potency,[7],inactive
same,Potency,[8],inactive
same,Potency,[9],inactive
same,Potency,[10],inactive
same,Potency,[11],inactive
same,Potency,[12],inactive
Nc1ncnc2c1ncn2[C@@H]1O[C@@H](CO)[C@H](O)[C@H]1O,outcome,[17],inactive
same,outcome,[18],inactive
same,"activity, negative = inhibition",[19],-10%
same,Potency,[14],> 20.6 µM
same,Potency,[15],> 20.6 µM
same,outcome,[16],inactive
O=c1c(O)c(-c2ccc(O)cc2)oc2cc(O)cc(O)c12,Potency,[1],> 92 µM
same,Potency,[2],> 92 µM
same,Potency,[3],> 92 µM
same,Potency,[4],> 92 µM
same,Potency,[5],> 92 µM
same,Potency,[6],> 92 µM
same,Potency,[14],> 20.6 µM and > 46 µM
same,Potency,[15],> 20.6 µM and > 46 µM
same,outcome,[16],inactive
same,Potency,[7],inactive
same,Potency,[8],inactive
same,Potency,[11],inactive
same,Potency,[12],inactive
O=c1cc(-c2ccc(O)cc2)oc2cc(O)cc(O)c12,Potency,[1],> 92 µM
same,Potency,[4],> 92 µM
same,"activity, negative = inhibition",[19],-101% (active)
same,Potency,[14],> 46 µM and > 20.6 µM
same,Potency,[15],> 46 µM and > 20.6 µM
same,Potency,[7],inactive
same,Potency,[8],inactive
same,Potency,[10],25.1 µM (active)
same,Potency,[12],inactive
CC(C)NCC(O)COc1cccc2[nH]ccc12 (configuration not stated),outcome,[17],inactive
same,outcome,[18],inactive
same,"activity, negative = inhibition",[19],24.1%
same,Potency,[14],> 20.6 µM
CC(=O)N[C@@H](CS)C(=O)O,outcome,[17],inactive
same,outcome,[18],inactive
same,"activity, negative = inhibition",[19],3.22%
same,Potency,[14],> 20.6 µM
O=c1cc(-c2ccccc2)oc2cc(O)cc(O)c12,Potency,[14],> 20.6 µM
same,Potency,[15],> 20.6 µM
CS(=O)c1ccc(-c2nc(-c3ccc(F)cc3)c(-c3ccncc3)[nH]2)cc1 (configuration not stated),Potency,[13],631 nM (active) and 3.98 µM (active)
same,Potency,[14],> 46 µM
same,Potency,[15],> 46 µM
CC[C@]1(O)C[C@@H]2CN(CCc3c([nH]c4ccccc34)[C@@](C(=O)OC)(c3cc4c(cc3OC)N(C)[C@H]3[C@@](O)(C(=O)OC)[C@H](OC(C)=O)[C@]5(CC)C=CCN6CC[C@]43[C@@H]65)C2)C1,outcome,[17],inactive
same,"activity, negative = inhibition",[19],-9.58%
same,Potency,[14],> 20.6 µM
COc1ccc2c3c1OC1C[C@@H](O)C=C[C@@]31CCN(C)C2 (some centres not stated),outcome,[17],inactive
same,outcome,[18],inactive
same,"activity, negative = inhibition",[19],12.6%
same,Potency,[14],> 20.6 µM
same,Potency,[15],> 20.6 µM
same,outcome,[16],inactive
O=C(O)Cc1cccc2ccccc12,Potency,[1],> 92 µM
same,Potency,[2],> 92 µM
same,Potency,[3],> 92 µM
same,Potency,[4],> 92 µM
same,Potency,[5],> 92 µM
same,Potency,[6],> 92 µM
same,outcome,[16],inactive
same,Potency,[7],inactive
same,Potency,[8],inactive
same,Potency,[9],inactive
same,Potency,[10],inactive
same,Potency,[11],inactive
same,Potency,[12],inactive
CC(C)[C@H](CO)Nc1nc(Nc2ccc(C(=O)O)c(Cl)c2)c2ncn(C(C)C)c2n1,Potency,[13],inactive
same,Potency,[14],> 46 µM
same,Potency,[15],> 46 µM
same,outcome,[16],inactive
CC1=C(/C=C/C(C)=C/C=C/C(C)=C/C(=O)Nc2ccc(O)cc2)C(C)(C)CCC1,Potency,[1],30.8 µM (active)
same,Potency,[2],2.16 µM (active)
same,Potency,[4],34.9 µM (active)
same,Potency,[5],24.7 µM (active)
same,Potency,[6],7.43 µM (active)
same,outcome,[16],inactive
same,Potency,[7],31.6 µM (active)
same,Potency,[8],31.6 µM (active)
same,Potency,[9],20 µM (active)
same,Potency,[10],12.6 µM (active)
same,Potency,[11],20 µM (active)
same,Potency,[12],31.6 µM (active)
